# Test results reported in PubChem BioAssay (NCI).
# This is part of a sample that, as a whole, favours compounds with a hit. Of some 83,000 tested, about 20% had one in any assay.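 Testing used 96-well plates and a 48-hour single-concentration exposure. Example: -40 means 40% of the starting cells died.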 Unmarked numbers belong to inactive results. Active and inactive are the calls of the source. The calls were made as follows: active = growth percent below 10; inactive = the rest.
# Columns and labels:
# Assay in all cases: NCI-60 one-dose screen, 48 h (100 = growth as untreated, 0 = no growth, -100 = all killed)
# SR leukemia = conditions: 10 µM unless noted
# RPMI-8226 leukemia = conditions: 10 µM
# OVCAR-8 ovarian = conditions: 10 µM unless noted
# OVCAR-5 ovarian = conditions: 10 µM unless noted
# OVCAR-4 ovarian = conditions: 10 µM unless noted
# SK-OV-3 ovarian = conditions: 10 µM
# IGROV1 ovarian = conditions: 10 µM unless noted
# OVCAR-3 ovarian = conditions: 10 µM unless noted
# HS 578T breast = conditions: 10 µM unless noted
# NCI/ADR-RES ovarian = conditions: 10 µM unless noted
# T-47D breast = conditions: 10 µM
# BT-549 breast = conditions: 10 µM unless noted
# MDA-MB-435 melanoma = conditions: 10 µM unless noted
# SW-620 colon = conditions: 10 µM unless noted
# MCF7 breast = conditions: 10 µM unless noted
# HCT-116 colon = conditions: 10 µM unless noted
# KM12 colon = conditions: 10 µM unless noted
# HCC-2998 colon = conditions: 10 µM unless noted
Structure (SMILES),growth (SR leukemia),growth (RPMI-8226 leukemia),growth (OVCAR-8 ovarian),growth (OVCAR-5 ovarian),growth (OVCAR-4 ovarian),growth (SK-OV-3 ovarian),growth (IGROV1 ovarian),growth (OVCAR-3 ovarian),growth (HS 578T breast),growth (NCI/ADR-RES ovarian),growth (T-47D breast),growth (BT-549 breast),growth (MDA-MB-435 melanoma),growth (SW-620 colon),growth (MCF7 breast),growth (HCT-116 colon),growth (KM12 colon),growth (HCC-2998 colon)
COc1cccc(C2CC(=O)Nc3cc4c(cc32)CCC4)c1OC (stereo not drawn),3.06% (active),50.6%,84.9%,99.5%,76.2%,44.5%,57%,46.1%,67.7%,42.1%,57.1%,62.3%,-56.5% (active),29.3%,29.3%,57.7%,28.5%,–
COc1ccc(-c2csc3c2-n2cccc2C3=O)cc1O,-6.8% (active),-19.8% (active),5.09% (active),84.5%,37.4%,1.75% (active),20.3%,-38.7% (active),32.7%,-25.4% (active),79.6%,-26.2% (active),-57.1% (active),20.2%,5.97% (active),-9.12% (active),-2.75% (active),–
CC1(C)CC(=O)C2=C(C1)Nc1cc3c(cc1C2c1ccc(F)cc1)OCO3 (stereo not drawn),90.4%,92.1%,97%,107%,93.9%,97.6%,100%,103%,88.3%,90.7%,85.3%,110%,102%,104%,90.6%,96.7%,99.3%,102%
O=C1c2ccccc2-c2nnc(-c3ccc(Br)cc3)cc21,11.6%,27.4%,77.7%,110%,10.1%,91.6%,40.4%,-23% (active),48.2%,9.3% (active),52.7%,71.5%,-69.1% (active),73.3%,14.8%,1.98% (active),64%,–
CCN(c1ccc(C(=O)N2CCN(c3ccccc3)CC2)cc1)S(C)(=O)=O,90.2%,102%,103%,109%,107%,106%,107%,106%,105%,108%,93.2%,108%,106%,108%,95.9%,101%,101%,102%
CC(C)(C)[Si](C)(C)OC1[C@@H](CNC(=O)NC(=O)CCl)O[C@@H](n2cnc3c(N)ncnc32)[C@H]1O[Si](C)(C)C(C)(C)C (stereo partly drawn),-58.2% (active),-43% (active),-47.7% (active),-37.5% (active),-54.7% (active),92%,-61.8% (active),-91.5% (active),-16.9% (active),-30.4% (active),13.5%,-70.6% (active),-90% (active),-82% (active),-75.5% (active),-87.7% (active),-82.4% (active),-69.5% (active)
O=C(CCc1nnc2sc(-c3ccccc3)nn12)c1nc2ccccc2[nH]1,69.6%,83%,97.2%,116%,98.7%,107%,96.8%,116%,102%,92.5%,80.3%,98.4%,94.8%,123%,87%,72.2%,100%,104%
NS(=O)(=O)c1cc(Br)c2c(c1)S(=O)(=O)NCN2,88%,106%,103%,112%,120%,115%,115%,99.3%,110%,135%,102%,108%,105%,109%,97.4%,108%,96.9%,–
Cc1cc(=O)[nH]n1-c1cc(Cl)ccc1N,96.6%,106%,103%,111%,105%,98.6%,109%,124%,123%,90.6%,105%,87.1%,111%,113%,101%,95.6%,119%,–
O=c1[nH]c(-c2ccncc2)nc2sc3c(c12)CCCCCC3,40%,91%,69.2%,80%,1.18% (active),31.5%,69.5%,74.1%,85.9%,55%,24.6%,98.9%,77.7%,72.2%,77.4%,46.6%,84.4%,101%
Cc1ccc(S(=O)(=O)c2ccc3[nH]c(=O)[nH]c(=O)c3c2)cc1,82.3%,95.6%,95.2%,107%,97.9%,97.2%,104%,110%,101%,107%,90.9%,92.4%,116%,105%,91.5%,90.9%,106%,–
O=C(Nc1ccc(Cl)c(Cl)c1)OCn1ncc2ccc([N+](=O)[O-])cc21,76.7%,83.4%,89%,77.5%,93.6%,86.2%,75.5%,85.1%,75.4%,84.1%,80%,78.5%,94.3%,106%,85.9%,80.7%,86.2%,93.8%
Cc1c(C)n(CC(O)CNC2CCCCC2C)c2ccccc12 (stereo not drawn),1.95% (active),-10.6% (active),4.94% (active),-58.8% (active),-26.2% (active),52.9%,-73.1% (active),-89.8% (active),28.3%,3.85% (active),-10.5% (active),-94.3% (active),-67.9% (active),-77% (active),-23.4% (active),-81.9% (active),-77.9% (active),–
CN1CCc2c(c3ccccc3c3ccccc23)C1,20.5%,50.8%,37.3%,60%,82.1%,63%,61.4%,63.7%,82.4%,45%,55.5%,94.7%,51.4%,28.7%,26.4%,16.9%,39.1%,70%
Cc1nc2nc(C(F)(F)F)[nH]c2nc1C,111%,92.1%,105%,115%,97.7%,98.5%,117%,116%,119%,107%,104%,100%,112%,114%,95.2%,101%,105%,–
NC(=O)c1nc2c([nH]c1=O)CCCC2,100%,96.5%,106%,117%,109%,94.7%,115%,108%,109%,105%,92.7%,115%,113%,101%,98.7%,109%,98.8%,–
CN1CCC(OC2c3ccccc3CCc3ccccc32)CC1,96.5%,88%,97.6%,95.3%,94.4%,96%,109%,106%,87.4%,96.5%,94.9%,90.7%,95.5%,95.1%,90.5%,98.4%,102%,–

Structure (SMILES),growth (SR leukemia),growth (RPMI-8226 leukemia),growth (OVCAR-8 ovarian),growth (OVCAR-5 ovarian),growth (OVCAR-4 ovarian),growth (SK-OV-3 ovarian),growth (IGROV1 ovarian),growth (OVCAR-3 ovarian),growth (HS 578T breast),growth (NCI/ADR-RES ovarian),growth (T-47D breast),growth (BT-549 breast),growth (MDA-MB-435 melanoma),growth (SW-620 colon),growth (MCF7 breast),growth (HCT-116 colon),growth (KM12 colon),growth (HCC-2998 colon)
COc1cc(-c2ccc3cc(OC)c(OC)c(OC)c3c2)cc(OC)c1OC,4.29% (active),53.1%,78.4%,82%,61.2%,76.7%,68.6%,78.9%,69.1%,36.6%,50.7%,72.2%,-16.7% (active),47.3%,49.4%,54.1%,37.5%,–
C[C@@H](Oc1cc(-c2cnn(C3CC4(CNC4)C3)c2)cnc1N)c1c(Cl)ccc(F)c1Cl,-24.6% (active),27.7%,48.9%,38.1%,48.2%,66.3%,64.2%,63.2%,41.6%,91.3%,43.3%,80.3%,41%,23.8%,9.06% (active),16.7%,-18.5% (active),57.1%
Cc1nc(NN)c([N+](=O)[O-])c(NN)n1,73.5%,82.5%,102%,92.8%,114%,121%,108%,99.9%,139%,119%,103%,107%,104%,104%,98.7%,99.2%,104%,–
Cc1nc2cc(Nc3nc(Nc4ccc(F)cc4)nc(N4CCCC4)n3)ccc2n1Cc1ccccc1,-27.9% (active),-47.4% (active),-35.2% (active),-54.8% (active),4.79% (active),-2.81% (active),-6.78% (active),-84% (active),30.6%,-28% (active),-31.3% (active),-14% (active),-74.2% (active),-53.8% (active),3.05% (active),-79.3% (active),-73.4% (active),-59.2% (active)
Cc1ccc2nc(NC(=O)CSC(=S)N3CCN(Cc4ccccc4)CC3)sc2c1,11.1%,8.2% (active),0.825% (active),-36.3% (active),12.6%,-44.7% (active),-39.8% (active),-90.4% (active),-0.695% (active),22.6%,-32.5% (active),-55.4% (active),-38.5% (active),-84.7% (active),-71.2% (active),-54.9% (active),-92.7% (active),–
Cc1ccc(C)c2c1sc1nc3nc4sc5ccccc5n4c(=N)c3c(=O)n12,78.5%,89.4%,116%,91.3%,88%,92.5%,64.3%,89.4%,94.8%,97.6%,78.9%,115%,121%,108%,51.1%,91.6%,101%,94.6%
O=C1C(OCCOc2ccccc2)=C(OCCOc2ccccc2)C(=O)c2ccccc21,60.1%,78.8%,86.8%,124%,44.8%,57.9%,62.7%,78.2%,60.3%,68.8%,78.2%,27.4%,75.8%,45.1%,64%,26%,57.8%,–
CCN1C(=O)C2(Nc3ccccc3S2)c2cc(C)ccc21 (stereo not drawn),111%,92.9%,97.8%,91.8%,95.9%,100%,98.2%,108%,116%,101%,93.5%,110%,102%,96.5%,101%,96.7%,107%,105%
CCOC(=O)C1=C(C)N2C(=NC3=C(CCCC/C3=C\c3ccccc3)C2c2ccccc2)S1 (stereo not drawn),90.9%,96.2%,103%,94.8%,93.4%,88.5%,108%,107%,99.6%,101%,78.7%,99.1%,93.7%,101%,87.8%,96.3%,97.3%,94.9%
COc1ccc(-c2cc(=O)oc3c4c(ccc23)OCN(Cc2ccc(F)cc2)C4)cc1,54.7%,30.1%,56.7%,80.2%,35.2%,74.3%,64.5%,52.4%,83.1%,45.9%,62.8%,66%,59.6%,66.2%,48.8%,39.6%,79.4%,–
O=[N+]([O-])c1cc2c(cc1Br)-c1ccccc1C2,82.7%,80.7%,97.3%,124%,48.5%,90%,87.1%,102%,94%,81.6%,14.9%,76.8%,94.7%,83.6%,3.07% (active),84%,58.5%,–
ONc1nc(NO)c2[nH]cnc2n1,21.3%,45.1%,58.3%,89.5%,84.7%,97.1%,86.9%,87.8%,108%,74.7%,53.5%,77.4%,75.7%,55%,90.2%,46.8%,110%,121%
COc1ccc(-n2ncc3c2ccc2cc(S(=O)(=O)c4ccccc4)c(=O)n(C)c23)cc1,86.1%,85.4%,65.4%,98.4%,6.65% (active),83.5%,109%,91.1%,49.5%,77.3%,90.6%,67.8%,90.3%,97.5%,91%,78.3%,88.8%,102%
OC[C@@H](O)[C@@H](O)CO,81.7%,118%,105%,102%,101%,116%,109%,106%,104%,99.6%,103%,101%,100%,98.4%,–,102%,105%,102%
Cc1cc(=O)c2c(C)ccc(C)c2[nH]1,110%,105%,94.5%,97.3%,106%,107%,103%,169%,108%,100%,96.1%,123%,104%,104%,93.5%,96.3%,130%,91.2%
COc1ccccc1-n1c(SCc2cc(OC)c(OC)c(OC)c2)nc2ccc(Cl)cc2c1=O,16.1%,17.4%,55.3%,53.3%,63%,59.5%,47.7%,0.54% (active),39.6%,20.2%,43.9%,39.5%,-34.2% (active),16.9%,–,21.1%,16.4%,56.9%
COc1ccc(C2CC(c3cc(OC)c(OC)c(OC)c3)=NN2c2ccc(S(N)(=O)=O)cc2)cc1 (stereo not drawn),33.2%,4.35% (active),61.9%,92.3%,69.9%,88.3%,73.9%,77.5%,66.7%,–,55.9%,83.9%,66.2%,67.9%,57%,48.2%,63.5%,79.7%
